Results published in PubChem BioAssay (NCATS).
Values joined by “and” are separate entries in the source; they are usually repeats but may differ in a detail not shown here. Equal entries are not always repeated. Records with an inconclusive call do not appear. Active and inactive are the calls of the source. Unless noted, calls follow the shape of the dose curve; as a rule, active = well fitted curve in the direction sought with a large enough effect; inconclusive = small, poorly fitted or top-dose-only effect, or another doubt; inactive = no such curve, though single readings can be large; an effect the other way counts as inactive or inconclusive.

Legend:
[1] = AP1 Signaling Pathway (AID 357; active = well fitted curve in either direction with a large enough effect, not every such curve was filed as active;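 also: ME-180 reporter cells stimulated with EGF at its EC50 level; % is scaled to controls: 0 for no effect and ±100 for the full control effect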); conditions: ME-180 AP-1-bla reporter, EGF-induced, beta-lactamase ratio, 5 h
Method in brief: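 Beta-lactamase reporter under AP-1 response element, ME-180 background. Stimulus: EC50 EGF. Compound exposure 5 h, 37 °C. Detection: CCF4, 2.5 h RT, 460/530 nm. Values: AC50 from titration.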

[2] = NFAT Signaling Pathway (AID 444; active = well fitted curve in either direction with a large enough effect, not every such curve was filed as active;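 also: carbachol stimulus at about its EC50 of 1 µM final; % is scaled to controls: 0 for no effect and ±100 for the full control effect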); conditions: Jurkat NFAT-bla M1, carbachol, beta-lactamase ratio, 5 h
Method in brief: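 Jurkat cells carrying an NFAT-driven β-lactamase reporter and co-transfected muscarinic M1 receptor were treated with compound plus carbachol (1 uM final, an EC50 level) for 5 h at 37 °C. CCF4 loading followed for 1 h at RT; 460/530 nm ratio gave %activity.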

[3] = Stat Signaling Pathway (AID 446; active = well fitted curve in either direction with a large enough effect, not every such curve was filed as active;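 also: ME-180 cervical cancer cells given 40 pM IL-6 alongside compound; SIE-controlled beta-lactamase reporter measured as 460/530 nm FRET emission ratio; % is scaled to controls: 0 for no effect and ±100 for the full control effect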); conditions: ME-180 (cervical carcinoma) SIE beta-lactamase reporter, IL-6 stimulated, 5 h
Method in brief: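 Normalization used AC90 stimulation (300 pM IL-6) and AC90 inhibition (125 nM pan-JAK inhibitor at 40 pM IL-6). The underlying signal is SIE-driven beta-lactamase in ME-180 cells after 5 h IL-6 exposure with compound.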

[4] = biological target: Mitogen-activated protein kinase 10 (Mus musculus) (UniProt Q61831); experiment: JNK3 AlphaScreen Assay (AID 530; active = well fitted curve in either direction with a large enough effect, not every such curve was filed as active;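 also: kinase came from lysate of stimulated human HepG2 cells; signal reports phosphorylation of biotinylated GST-cJun 1-79 at Ser73 with 10 µM ATP; % is scaled to controls: 0 for no effect and ±100 for the full control effect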)
Method in brief: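 Phosphorylation of biotinylated GST-cJun(1-79) at Ser73 is measured by AlphaScreen proximity luminescence. Enzyme is JNK3 in HepG2 lysates activated with interleukin-1beta and tumor necrosis factor alpha; ATP is 10 uM final.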

[5] = biological target: 3',5'-cyclic-AMP phosphodiesterase 4B (Homo sapiens) (UniProt Q07343); experiment: qHTS Assay for Inhibitors of PDE-IV (AID 607; active = well fitted activation curve with a large enough effect in the main read-out, with a control signal flat, not every such curve was filed as active; also: % of control where 0% means no effect)
Chain of 3',5'-cyclic-AMP phosphodiesterase 4B (Homo sapiens) (Q07343 whole entry, looked up): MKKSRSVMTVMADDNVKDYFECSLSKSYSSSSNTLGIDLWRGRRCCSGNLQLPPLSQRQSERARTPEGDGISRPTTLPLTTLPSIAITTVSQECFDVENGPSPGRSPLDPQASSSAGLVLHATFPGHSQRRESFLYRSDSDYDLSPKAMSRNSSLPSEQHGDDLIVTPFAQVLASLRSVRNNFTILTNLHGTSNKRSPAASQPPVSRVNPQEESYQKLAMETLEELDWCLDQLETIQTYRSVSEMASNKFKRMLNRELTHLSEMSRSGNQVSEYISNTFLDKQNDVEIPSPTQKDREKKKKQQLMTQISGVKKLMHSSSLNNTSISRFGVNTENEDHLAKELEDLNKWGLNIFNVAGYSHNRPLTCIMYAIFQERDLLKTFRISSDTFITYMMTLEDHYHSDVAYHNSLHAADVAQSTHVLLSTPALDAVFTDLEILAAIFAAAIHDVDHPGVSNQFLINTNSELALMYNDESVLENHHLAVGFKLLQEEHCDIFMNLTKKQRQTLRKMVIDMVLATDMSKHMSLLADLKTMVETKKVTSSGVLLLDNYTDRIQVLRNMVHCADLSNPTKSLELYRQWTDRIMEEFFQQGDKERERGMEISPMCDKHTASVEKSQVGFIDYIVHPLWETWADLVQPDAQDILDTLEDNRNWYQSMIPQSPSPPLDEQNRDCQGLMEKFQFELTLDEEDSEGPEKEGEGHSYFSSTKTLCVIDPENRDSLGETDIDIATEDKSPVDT
Method in brief: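 HEK293 ACTOne cells with CNG channel (1000/well), endogenous PDE4; membrane potential dye, compounds up to 22.9 uM final. Fluorescence Ex 535/Em 590; RO 20-1724 (100 uM final) as reference.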

[6] = biological target: Guanine nucleotide-binding protein G(i) subunit alpha-1 (Homo sapiens) (UniProt P63096); experiment: qHTS Assay for Inhibitors of RGS12 GoLoco Motif Activity (Green Fluorophore) (AID 879);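 also: 0% = labeled peptide with Gαi1 and full inhibition = labeled peptide alone without protein; negative values mean loss of peptide binding seen as reduced polarization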
Chain of Guanine nucleotide-binding protein G(i) subunit alpha-1 (Homo sapiens) (P63096 whole entry, looked up): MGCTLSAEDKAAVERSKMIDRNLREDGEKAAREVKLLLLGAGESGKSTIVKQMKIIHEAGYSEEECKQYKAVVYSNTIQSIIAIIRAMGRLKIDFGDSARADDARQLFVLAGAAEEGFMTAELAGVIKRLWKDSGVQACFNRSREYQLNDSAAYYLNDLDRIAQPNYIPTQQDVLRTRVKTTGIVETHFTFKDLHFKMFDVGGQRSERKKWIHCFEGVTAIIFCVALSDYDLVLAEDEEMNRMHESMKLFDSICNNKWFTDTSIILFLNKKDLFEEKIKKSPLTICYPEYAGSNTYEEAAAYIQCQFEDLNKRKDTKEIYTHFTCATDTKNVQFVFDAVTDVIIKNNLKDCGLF
Method in brief: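 A drop in FITC polarization marked displacement of the FITC-tagged RGS12 GoLoco peptide (10 nM) from Gαi1 (50 nM). Compounds were incubated 10 min at room temperature in Tris pH 7.5 buffer containing 150 mM NaCl, 0.1 mM GDP and 0.05% NP40; unlabeled peptide titration served as control.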

[7] = biological target: Muscarinic acetylcholine receptor M1 (Rattus norvegicus) (UniProt P08482); experiment: qHTS Assay for Antagonists of Acetylcholine Muscarinic M1 Receptor: Measurement of IP-One Response (AID 944); also: nearly all actives have a fitted effect of over 75% in size
Chain of Muscarinic acetylcholine receptor M1 (Rattus norvegicus) (P08482 whole entry, looked up): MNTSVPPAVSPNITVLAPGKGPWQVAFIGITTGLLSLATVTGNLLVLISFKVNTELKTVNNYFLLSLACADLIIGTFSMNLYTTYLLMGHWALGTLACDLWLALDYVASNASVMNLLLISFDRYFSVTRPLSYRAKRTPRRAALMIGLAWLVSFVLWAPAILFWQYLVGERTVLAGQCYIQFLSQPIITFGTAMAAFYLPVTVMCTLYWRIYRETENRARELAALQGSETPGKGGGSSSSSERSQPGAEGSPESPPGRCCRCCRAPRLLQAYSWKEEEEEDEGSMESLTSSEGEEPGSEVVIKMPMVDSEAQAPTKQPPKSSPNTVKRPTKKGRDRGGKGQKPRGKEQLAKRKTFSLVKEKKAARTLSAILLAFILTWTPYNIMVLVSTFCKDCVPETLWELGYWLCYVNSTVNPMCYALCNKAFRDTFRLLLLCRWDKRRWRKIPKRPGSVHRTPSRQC
Method in brief: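 IP1 accumulation measured via TR-FRET between d2-IP1 and Eu-cryptate anti-IP1 antibody after carbachol (200 nM, EC80) stimulation for 30 min; rat M1-transfected CHO cells received compound 10 min before agonist.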

[8] = biological target: Pyruvate kinase (Leishmania mexicana) (UniProt Q27686); experiment: qHTS Validation Assay for Inhibitors of Leishmania Mexicana Pyruvate Kinase (AID 945);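 also: 0% = DMSO only neutral control wells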
Chain of Pyruvate kinase (Leishmania mexicana) (Q27686 2-499 E452W): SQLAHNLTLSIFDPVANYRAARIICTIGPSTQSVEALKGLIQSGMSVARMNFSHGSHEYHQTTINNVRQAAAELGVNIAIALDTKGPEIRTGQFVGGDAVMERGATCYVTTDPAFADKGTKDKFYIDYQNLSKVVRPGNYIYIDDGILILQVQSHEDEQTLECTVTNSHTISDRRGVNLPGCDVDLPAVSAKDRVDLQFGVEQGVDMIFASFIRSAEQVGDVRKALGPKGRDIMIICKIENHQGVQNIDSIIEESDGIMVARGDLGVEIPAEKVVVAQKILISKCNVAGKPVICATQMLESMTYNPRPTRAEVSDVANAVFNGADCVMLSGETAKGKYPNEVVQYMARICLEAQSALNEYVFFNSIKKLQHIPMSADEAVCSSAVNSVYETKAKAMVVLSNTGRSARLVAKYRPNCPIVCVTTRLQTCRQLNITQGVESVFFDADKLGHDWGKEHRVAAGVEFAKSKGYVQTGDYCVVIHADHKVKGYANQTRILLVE
Method in brief: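 Substrate mix (0.5 mM PEP, 0.1 mM ADP, 7 mM MgCl2, 50 mM KCl, pH 7.2 imidazole) received compound by pin tool, then 0.2 nM LmPYK E451W. After 1 h at room temperature, PKLight was added and luminescence measured.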

[9] = biological target: Pyruvate kinase PKM (Homo sapiens) (UniProt P14618); experiment: qHTS Assay for Activators of Human Muscle Pyruvate Kinase (AID 954; active = well fitted curve in the direction sought with a large enough effect, not every such curve was filed as active;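 also: 0% = uninhibited enzyme and -100% = no enzyme or full thiadiazolimine inhibition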)
Chain of Pyruvate kinase PKM (Homo sapiens) (P14618 whole entry, looked up): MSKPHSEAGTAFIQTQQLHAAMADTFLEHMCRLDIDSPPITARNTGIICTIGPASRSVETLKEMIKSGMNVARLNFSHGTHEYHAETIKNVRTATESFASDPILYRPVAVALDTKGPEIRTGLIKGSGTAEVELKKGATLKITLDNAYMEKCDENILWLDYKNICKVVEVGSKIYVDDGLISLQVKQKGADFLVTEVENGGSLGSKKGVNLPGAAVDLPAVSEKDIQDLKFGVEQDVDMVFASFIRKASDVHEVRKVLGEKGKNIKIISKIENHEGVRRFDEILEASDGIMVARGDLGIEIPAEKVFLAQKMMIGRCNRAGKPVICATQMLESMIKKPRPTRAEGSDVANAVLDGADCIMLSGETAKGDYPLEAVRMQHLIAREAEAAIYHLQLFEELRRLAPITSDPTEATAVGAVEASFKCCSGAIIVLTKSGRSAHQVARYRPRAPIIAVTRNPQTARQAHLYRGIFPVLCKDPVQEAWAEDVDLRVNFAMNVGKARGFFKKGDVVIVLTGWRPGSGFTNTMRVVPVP
Method in brief: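 Compound pinned into substrate mix (0.5 mM PEP, 0.1 mM ADP), then 0.1 nM PKM2 added; 1 h, RT. Stop/detection luciferase reagent added, luminescence read. Normalized to no-inhibition and no-enzyme or reference-inhibitor controls.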

[10] = biological target: Alpha-galactosidase A (Homo sapiens) (UniProt P06280); experiment: Counterscreen for Glucocerebrosidase Inhibitors: qHTS Assay for Human alpha-Galactosidase at pH 4.5 (AID 992); also: 0% is about no effect
Chain of Alpha-galactosidase A (Homo sapiens) (P06280 whole entry, looked up): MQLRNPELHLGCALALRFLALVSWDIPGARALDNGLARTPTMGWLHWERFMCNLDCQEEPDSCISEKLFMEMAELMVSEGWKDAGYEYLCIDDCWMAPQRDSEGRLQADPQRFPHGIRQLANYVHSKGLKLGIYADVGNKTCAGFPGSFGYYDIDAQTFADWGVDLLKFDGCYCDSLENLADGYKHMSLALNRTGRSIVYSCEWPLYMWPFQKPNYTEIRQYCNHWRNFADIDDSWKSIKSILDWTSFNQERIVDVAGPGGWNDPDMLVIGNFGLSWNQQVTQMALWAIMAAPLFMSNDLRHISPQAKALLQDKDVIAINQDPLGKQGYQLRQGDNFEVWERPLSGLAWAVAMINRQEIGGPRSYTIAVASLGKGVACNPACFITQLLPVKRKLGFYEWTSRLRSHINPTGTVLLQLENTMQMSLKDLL
Method in brief: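 Steps: enzyme (2 nM final), then compound across 0.7 nM to 77 uM, then 80 uM fluorogenic galactopyranoside substrate; incubate 20 min at room temperature; quench at pH 10; measure fluorescence at 365/440 nm.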

[11] = biological target: alpha-glucosidase (Oryza sativa, rice) (UniProt Q653V4); experiment: Counterscreen for Glucocerebrosidase Inhibitors: qHTS Assay for Rice alpha-Glucosidase at pH 5.0 (AID 997);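 also: 0% = full activity with enzyme and -100% = basal without enzyme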
Method in brief: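 Endpoint fluorogenic assay at pH 5.0: compounds (0.7 nM to 77 uM) titrated against 4 nM rice enzyme and 400 uM 4-MU-alpha-glucoside for 20 min at room temperature; NaOH/glycine stop, read ex 365/em 440 nm, Hill-fitted AC50.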

[12] = qHTS Assay for Lipid Storage Modulators (AID 1519; calls by dose curve); conditions: Drosophila S3 cells, BODIPY lipid droplet/cell ratio, laser cytometry, cells loaded with oleic acid
Method in brief: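 Cells seeded at 5,000 per well were treated with compounds over a concentration series and loaded with oleic acid (400 uM, as added). Lipid droplet fluorescence (488 nm excitation, 500-530 nm channel) was read by laser-scanning cytometry and normalized to 20 uM Triacsin C.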

[13] = biological target: DNA repair nuclease/redox regulator APEX1 (Homo sapiens) (UniProt P27695); experiment: qHTS Validation Assay for Inhibitors of the Human Apurinic/apyrimidinic Endonuclease 1 (APE1) (AID 1705)
Chain of DNA repair nuclease/redox regulator APEX1 (Homo sapiens) (P27695 whole entry, looked up): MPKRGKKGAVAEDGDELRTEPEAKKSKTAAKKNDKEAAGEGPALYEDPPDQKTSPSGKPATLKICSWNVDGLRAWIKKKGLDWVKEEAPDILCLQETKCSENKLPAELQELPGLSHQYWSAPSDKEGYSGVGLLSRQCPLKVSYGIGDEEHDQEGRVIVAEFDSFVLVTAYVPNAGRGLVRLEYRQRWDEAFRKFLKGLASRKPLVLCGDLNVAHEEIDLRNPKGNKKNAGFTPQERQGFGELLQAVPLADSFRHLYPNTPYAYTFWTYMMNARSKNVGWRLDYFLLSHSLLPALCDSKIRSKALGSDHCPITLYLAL
Method in brief: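 Activity read as rising fluorescence (598 nm emission, 525 nm excitation) from incision of a TAMRA/BHQ-2 duplex carrying a THF abasic site (50 nM). Compound and enzyme sat 15 min at RT before substrate start; signal change between first and third 60-s reads.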

[14] = Counterscreen for APE1 Inhibitors: Fluorescent Dye Displacement Validation Assay (AID 1707);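 also: plate controls were ThO with dsDNA and no compound for no effect and ThO without dsDNA for full effect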
Method in brief: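 Reaction mixture of 250 nM Thiazole Orange and 50 nM double-stranded abasic-site DNA was dispensed, compounds were pin-transferred, and fluorescence was read at endpoint (480 nm ex, 540 nm em). Reduced fluorescence indicated dye displacement by DNA binding.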

[15] = qHTS for differential inhibitors of proliferation of Plasmodium falciparum line GB4 (AID 1816); conditions: Potency: Plasmodium falciparum GB4 proliferation inhibition;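 also: potency is read from the fitted curve at half-maximal effect; parasite growth measured after 72 h incubation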
[16] = qHTS for differential inhibitors of proliferation of Plasmodium falciparum line 3D7 (AID 1876); also: potency is read from the fitted curve at half-maximal effect
[17] = qHTS for differential inhibitors of proliferation of Plasmodium falciparum line D10 (AID 1877);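 also: potency is read from the fitted curve at half-maximal effect; parasites grown with compound for 72 h before DNA staining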
[18] = qHTS for differential inhibitors of proliferation of Plasmodium falciparum line W2 (AID 1883); conditions: Potency: Plasmodium falciparum W2 proliferation inhibition;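 also: potency is read from the fitted curve at half-maximal effect; parasites grown with compound for 72 h before lysis and staining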
[19] = qHTS for differential inhibitors of proliferation of Plasmodium falciparum line HB3 (AID 1886); conditions: Potency: Plasmodium falciparum HB3 proliferation inhibition;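 also: potency is read from the fitted curve at half-maximal effect; parasites grown with compound for 72 h before SYBR Green readout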
[20] = biological target: ATP-dependent DNA helicase Q1 (Homo sapiens) (UniProt P46063); experiment: qHTS Validation Assay for Inhibitors of RecQ-Like Dna Helicase 1 (RECQ1) (AID 2353);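 also: plate controls were DMSO vehicle for no effect and enzyme-free control for full effect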
Method in brief: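 RECQ1T1 50 nM; forked duplex (20 bp + 30-nt ss tails) 200 nM, ATP 2 mM final; pH 8.0, 2 mM MgCl2, 2.5 ug/ml poly(dI-dC); 15 min compound preincubation; discontinuous kinetic read over 2 h at RT.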

[21] = Validation screen for small molecules that induce DNA re-replication in MCF 10A normal breast cells (AID 463097); also: 0% is about no effect; nearly all actives have a fitted effect of over 60% in size
Method in brief: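 Read-out is Hoechst total nuclear intensity by fluorescence scanning imager, flagging increased high-DNA-content nuclei. Compounds were incubated with MCF 10A cells for 48 hr (37 C, 5% CO2) before 40 min staining.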

[22] = Quantitative high throughput screen for delayed death inhibitors of the malarial parasite plastid, 96 hour incubation (AID 488745); also: potency is read from the fitted curve at half-maximal effect; nearly all actives have a fitted effect of over 70% in size
Method in brief: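 Decreased firefly luciferase luminescence indicates inhibited growth of reporter-integrated P. falciparum after two generations (96 h, 37 C, 5% CO2). Infected erythrocytes at 0.1% parasitemia, 2% hematocrit, in Albumax-supplemented RPMI 1640.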

[23] = Quantitative high throughput screen for delayed death inhibitors of the malarial parasite plastid, 48 hour incubation (AID 488752); also: potency is read from the fitted curve at half-maximal effect; nearly all actives have a fitted effect of over 65% in size
Method in brief: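 One-generation (48 h) growth assay: a decrease in luciferase signal from an integrated reporter in P. falciparum-infected red cells (0.1% parasitemia, 2% hematocrit) after compound exposure at 37 C indicates parasite inhibition.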

[24] = biological target: Thyrotropin receptor (Homo sapiens) (UniProt P16473); experiment: qHTS Assay for Antagonists of the Thyroid Stimulating Hormone Receptor (AID 488980); also: 0% is about no effect
Chain of Thyrotropin receptor (Homo sapiens) (P16473 whole entry, looked up): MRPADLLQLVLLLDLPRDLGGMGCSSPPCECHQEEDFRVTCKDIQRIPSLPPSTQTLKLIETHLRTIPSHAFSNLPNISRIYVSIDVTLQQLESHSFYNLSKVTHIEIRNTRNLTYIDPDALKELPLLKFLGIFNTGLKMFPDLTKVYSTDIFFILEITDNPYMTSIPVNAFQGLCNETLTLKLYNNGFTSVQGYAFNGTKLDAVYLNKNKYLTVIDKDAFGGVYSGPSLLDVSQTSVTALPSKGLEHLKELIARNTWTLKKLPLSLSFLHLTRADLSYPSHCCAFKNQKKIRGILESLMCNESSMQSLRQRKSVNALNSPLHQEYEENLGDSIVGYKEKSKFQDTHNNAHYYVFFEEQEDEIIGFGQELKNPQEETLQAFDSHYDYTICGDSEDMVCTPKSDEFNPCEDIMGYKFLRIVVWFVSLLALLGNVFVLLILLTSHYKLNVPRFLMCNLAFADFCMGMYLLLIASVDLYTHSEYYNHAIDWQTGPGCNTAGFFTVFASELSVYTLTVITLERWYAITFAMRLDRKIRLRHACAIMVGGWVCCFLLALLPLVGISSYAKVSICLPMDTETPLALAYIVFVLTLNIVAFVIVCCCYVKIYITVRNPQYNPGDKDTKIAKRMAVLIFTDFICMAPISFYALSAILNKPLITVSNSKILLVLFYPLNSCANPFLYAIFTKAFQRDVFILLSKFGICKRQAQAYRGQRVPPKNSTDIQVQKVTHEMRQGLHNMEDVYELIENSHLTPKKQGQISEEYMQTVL
Method in brief: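 Inhibition of cAMP raised by EC80 TSH (4 nM final) was read by HTRF, with lysate cAMP competing against cAMP-d2 for cryptate antibody after 30 min at room temperature. The cells were transfected HEK293 held in phosphodiesterase inhibitor RO 20-1724 at 70 uM.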

[25] = biological target: Thyrotropin-releasing hormone receptor (Homo sapiens) (UniProt P34981); experiment: qHTS for Small Molecule Agonists and Allosteric Enhancers of Human TRH Receptor: Validation Screen for Agonists (AID 493127;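 active = calcium activation more than 3 SD above the typical response in the agonist read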;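 also: intracellular calcium rise by fluo-8 fluorescence before TRH EC20 addition; 0% is about no effect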); conditions: TRH receptor agonist cell assay; at 2 µM; stronger effect = higher value
Chain of Thyrotropin-releasing hormone receptor (Homo sapiens) (P34981 whole entry, looked up): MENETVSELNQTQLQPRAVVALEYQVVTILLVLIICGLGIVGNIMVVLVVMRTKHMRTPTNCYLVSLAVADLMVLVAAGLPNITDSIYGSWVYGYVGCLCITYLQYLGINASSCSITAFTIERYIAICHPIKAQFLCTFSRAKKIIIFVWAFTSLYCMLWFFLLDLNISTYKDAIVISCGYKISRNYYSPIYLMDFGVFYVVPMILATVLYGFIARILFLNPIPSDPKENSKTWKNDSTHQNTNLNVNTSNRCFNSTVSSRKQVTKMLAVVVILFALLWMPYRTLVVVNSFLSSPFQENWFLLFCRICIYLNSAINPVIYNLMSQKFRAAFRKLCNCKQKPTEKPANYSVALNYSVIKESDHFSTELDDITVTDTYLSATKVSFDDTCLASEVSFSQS
Method in brief: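 Compound-evoked intracellular calcium release in fluo-8-loaded TRHR cells, read kinetically on FDSS (Ex 480/Em 530, 1 s/cycle) after 23 nL pintool transfer. Agonist phase preceded 10 nM TRH EC20 addition.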

[26] = biological target: Galactokinase (Homo sapiens) (UniProt P51570); experiment: qHTS Validation Assay for Inhibitors of Human Galactokinase (GALK) (AID 493189); also: 0% is about no effect
Chain of Galactokinase (Homo sapiens) (P51570 whole entry, looked up): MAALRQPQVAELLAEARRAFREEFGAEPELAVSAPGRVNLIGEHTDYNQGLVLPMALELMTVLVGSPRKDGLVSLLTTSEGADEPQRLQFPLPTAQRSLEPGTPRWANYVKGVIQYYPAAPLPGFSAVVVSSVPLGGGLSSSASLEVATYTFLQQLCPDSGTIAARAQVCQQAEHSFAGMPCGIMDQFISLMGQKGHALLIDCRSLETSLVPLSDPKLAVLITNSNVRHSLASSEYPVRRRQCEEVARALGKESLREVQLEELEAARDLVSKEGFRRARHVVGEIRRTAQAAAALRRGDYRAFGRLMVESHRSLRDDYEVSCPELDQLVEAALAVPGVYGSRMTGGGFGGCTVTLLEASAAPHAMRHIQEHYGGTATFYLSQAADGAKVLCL
Method in brief: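 Inhibition was measured as remaining ATP, detected by luciferase luminescence after a 1 h room-temperature reaction. Final conditions: 5 nM GALK, 100 uM galactose, 35 uM ATP, pH 8.0 HEPES buffer.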

CCCNC[C@H](O)COc1ccccc1C(=O)CCc1ccccc1
-11.4% and -51.8%: max response ([12]; measured here: cell count channel max response)
inactive: activity change, negative = inhibition ([1]; at 17.2 µM (top of the series)) 6.84% | activity change, negative = inhibition ([1]; at 38 µM (top of the series)) 18.1% and 7.01% | activity change, negative = inhibition ([2]; at 17.2 µM (top of the series)) 3.46% | activity change, negative = inhibition ([2]; at 38 µM (top of the series)) 1.4% and 9.3% | activity, negative = inhibition ([3]; at 17.2 µM (top of the series)) -4.64% | activity, negative = inhibition ([3]; at 38 µM (top of the series)) -19.1% and -13.3% | outcome [4] | Potency [5] | outcome [6] | Potency [7] | Potency [8] | outcome [9] | outcome [10] | outcome [11] | activity change, negative = inhibition ([12]; at 25.7 µM (top of the series)) -1.16% | activity change, negative = inhibition ([12]; at 57.5 µM (top of the series)) -2.08% | Potency [13] | Potency [14] | Potency [20] | outcome [21] | outcome [24] | activation [25] 3.19% | outcome [26]
active: Potency [15] 316 nM | Potency [16] 891 nM | Potency [17] 2000 nM | Potency [18] 282 nM | Potency [19] 1120 nM | Potency [22] 2620 nM | Potency [23] 2080 nM
-13.7% and -51.9%: max response ([12]; measured here: lipid channel max response)
